# Results as given in PubChem BioAssay (NCI).
# The panel holds about 83,000 compounds, 20% with a hit somewhere; the sample as a whole holds those more often.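 Cell lines were cultured in 96-well plates, exposed to a single compound concentration, and assessed for percent growth 48 hours later.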 A number with no mark means an inactive call. The source made the active and inactive calls. The calls were made as follows: active = growth percent below 10; inactive = the rest.
# Tested on: MDA-MB-468 breast
# Experiment: NCI-60 one-dose screen, 48 h (100 = growth as untreated, 0 = no growth, -100 = all killed)
# Details: 10 µM unless noted
row,SMILES,growth
1,C=C[C@@H]1C[C@H](O)Cc2ccccc2N1,123%
2,CCCCCCc1nc2c(c(C)nn2-c2ccccc2)c2c1CCCCC2,127%
3,O=C(Nc1ccc(Cl)cc1)c1cc2cc(F)ccc2cc1O,-1.3% (active)
4,O=C(/C=C/c1ccc(Cl)cc1)c1cccc(OCCCOc2cccc(C(=O)/C=C/c3ccc(Cl)cc3)c2)c1,92.9%
5,CC(=O)Nc1ccc(C(=O)CCl)cc1,8.65% (active)
6,Clc1ccc2c(NCCNc3nc(-c4ccccc4)cc(-c4ccccc4)n3)ccnc2c1,-53.8% (active)
7,Nc1c(C(=O)c2ccccc2)nnc2ncnn12,99.7%
8,O=C1NC(=O)C(CC(=O)n2c(-c3ccccc3)nc3ccccc32)C(=O)N1,98.3%
9,Cc1nc(-c2cn3c(n2)-c2ccc(-c4cnn(C(C)(C)C(N)=O)c4)cc2OCC3)n(C(C)C)n1,-20.6% (active)
10,Cc1cc2nc3c4cccc(O)c4n(CCN(C)C)c3nc2cc1C,0.835% (active)
11,CCOc1ccc(-n2nc(C(=O)NCc3ccccc3OC)nc2-c2cc(OC)c(OC)c(OC)c2)cc1,72.4%
12,N#CCCCCCn1c2ccccc2c2c3[nH]c(=O)[nH]c(=O)c3c3c4ccccc4n(CCCCCC#N)c3c21,69.7%
13,COc1ccc(C2=NN(C(C)=O)C(c3cc(OC)c(OC)c(OC)c3)C2)cc1 (stereo unspecified),108%
14,CC(C)(CCc1ccccn1)C(=O)CCCc1ccccn1,107%
15,CC(C)(C)OC(=O)CN1CCc2c(sc3ncnc(N/N=C/c4ccccc4Br)c23)C1,88.5%
16,CCCCC(CCCCCC(CCCC)C1NC(C)Cc2cc(OC)c(OC)cc21)C1NC(C)Cc2cc(OC)c(OC)cc21 (stereo unspecified),-84.7% (active)
17,Clc1ccc2nc(CI)c(CI)nc2c1,55.6%
18,CN1CCN(Cc2ccc(NC(=O)c3[nH]ncc3Nc3ncnc4sccc34)cc2)CC1,15.8%
19,NC(N)=Nc1ccc(Oc2cccc(NC(N)=Nc3ccc(Cl)c(C(F)(F)F)c3)c2)cc1,10.1%
20,CC1NC(C)c2ccc3ccccc3c2O1 (stereo unspecified),109%
21,COC(=O)C(=Cc1ccccc1[N+](=O)[O-])C(=O)OC,20.2%
22,COc1ccc(Cn2cc3c(c2-c2cc(OC)c(OC)c(OC)c2)CCCc2cnoc2-3)cc1,48.6%
23,COc1ccc(-c2cc(C(=O)N=Nc3c(O)[nH]c4ccccc34)c3ccccc3n2)cc1OC,92.3%
24,COc1ccc(C(Cn2ccnc2)Sc2ccc(Cl)c(Cl)c2)cc1 (stereo unspecified),63%
25,O=C(COc1ccc(C2SCC(=O)N2c2ccc(F)cc2)cc1)c1ccccc1 (stereo unspecified),89.1%
26,FC(F)(F)c1ccc(-c2cnc(Cl)nc2NC2CCCCCC2)cc1,-4.8% (active)
